In PubChem BioAssay (NCATS):
Records with an inconclusive call do not appear. Activity calls are given as the source filed them. Calls follow the shape of the dose curve; as a rule, active = well fitted curve in the direction sought with a large enough effect; inconclusive = small, poorly fitted or top-dose-only effect, or another doubt; inactive = no such curve, though single readings can be large; an effect the other way counts as inactive or inconclusive.

What was measured:
[1] = tested on: Zika virus NS2B-NS3 protease (linked construct); test: Primary screen NINDS Rhodamine qHTS for Zika virus inhibitors (AID 1347160); also: nearly all actives have a fitted effect of over 55% in size; as to activity change, negative = inhibition: % is scaled to controls: 0 for no effect and ±100 for the full control effect
Summary of the method: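 Enzyme (25 nM, linked NS2B-NS3) was preincubated 15 min with compound in 10 mM Tris-HCl pH 8.0, 0.01% Tween 20. Rhodamine110 substrate (1.5 microM) was then added and fluorescence read at start and after 15 min.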

[2] = target: Calcium and integrin-binding protein 1 (Homo sapiens) (UniProt Q99828); test: Primary qHTS for Identification of Calcium Integrin Binding Protein 1 (CIB1) Competitor (AID 1508620);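 also: GST tagged CIB1 binding a fluorescein labelled alphaIIb integrin peptide tracer; top concentration of the series differs between compounds; % is scaled to controls: 0 for no effect and ±100 for the full control effect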
Summary of the method: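 Fluorescence polarization competition: CIB1-GST (1 uM final) preincubated with compound 15 min at room temperature, then FITC-labeled alphaIIb peptide (100 nM final) added for another 15 min. Polarization read at Ex 480/Em 540.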

[3] = target: Glutathione peroxidase 1 (Homo sapiens) (UniProt P07203); test: Primary qHTS Assay for Inhibitors of Recombinant Selenoprotein Glutathione Peroxidase 1 (GPX1) (AID 1845191); also: nearly all actives have a fitted effect of over 65% in size; as to activity, negative = inhibition: % is scaled to controls: 0 for no effect and ±100 for the full control effect
Summary of the method: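 GPX1 10 nM, GR 100 nM, GSH 1 mM, NADPH 0.5 mM, CHP 0.5 mM (final). 30-min cpd preincubation, RT. Ex340/Em450 read t=0, t=15 min.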

[4] = target: Luciferin 4-monooxygenase (Photinus pyralis) (UniProt P08659); test: Primary firefly luciferase (FLuc) qHTS assay for identification of artifact compounds. (AID 1845220); conditions: outcome: dose series up to 54.1 µM unless noted; also: nearly all actives have a fitted effect of over 60% in size;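 as to activity change, negative = inhibition: plate controls were DMSO vehicle for no effect and no enzyme for full effect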
Summary of the method: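 Reaction readout was CCD-imaged luminescence, taken 5 min after adding 10 nM purified firefly enzyme to compound-treated wells holding 10 uM luciferin and ATP in pH 7.6 buffer.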

[5] = Primary fluorescence-based thiol-reactive (MSTI) qHTS assay for identification of artifact compounds. (AID 1845221);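 also: thiol-reactive compounds lower the probe fluorescence signal; nearly all actives have a fitted effect of over 65% in size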
Summary of the method: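 Curve-fitted percent inhibition (4-parameter Hill) derived from fluorescence, Ex 525/Em 598 nm, scaled with Acetyl-MSTI and MSTI; 1 h incubation at room temperature.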

[6] = tested on: Nanoluciferase (engineered Oplophorus gracilirostris luciferase); test: Primary Nanoluciferase (NLuc) qHTS assay for identification of artifact compounds. (AID 1845222);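 also: NLuc secreted into diluted conditioned medium of S16 cells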
Summary of the method: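 Concentration-response data were obtained by luminescence after 5 min with Nano-Glo substrate at 1:100. The enzyme was diluted S16 NLuc-expressing cell medium, preincubated with compound for 15 min at RT. Curves were fitted with a 4-parameter Hill model.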

[7] = Primary redox qHTS assay for identification of artifact compounds. (AID 1845223);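 also: 0% = DMSO and 100% = reference compound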
Summary of the method: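 Redox-cycling detection via DTT (250 uM final) oxidation coupled to Amplex Red (25 uM)/HRP (250 mU/mL) in HBSS. 15 min preincubation plus 30 min after DTT, room temperature. Ex/Em 525/598 nm; 4-parameter Hill fit against DMSO and 10 uM DA3003.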

CRL-7250 = normal cell line; test: Cytotoxic Profiling of Annotated Libraries Using Quantitative High-Throughput Screening (AID 1296008); conditions: Five cell lines viability, CellTiter-Glo ATP luminescence, 48-72 h; max response: stronger effect = lower value; also: nearly all actives have a fitted effect of over 60% in size; as to max response: % is scaled to controls: 0 for no effect and ±100 for the full control effect
Summary of the method: (§1)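 Compounds were pin-transferred onto cells and incubated 48 or 72 hr at 37 degree Celsius, 95% humidity. CellTiter-Glo was added, plates sat 10 min at room temperature, then ATP-coupled luminescence was imaged as the viability read-out.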

KB-3-1 = test: as above; conditions: Five cell lines viability, CellTiter-Glo ATP luminescence, 48-72 h; max response: stronger effect = lower value
Summary of the method: as §1

C33A = test: Primary qHTS to identify gynecologic anti-cancer compounds using libraries of approved drugs and bioactive compounds (AID 1345084); conditions: Gynecologic cancer cell panel viability, ATPlite luminescence, 48 h; series mostly up to 57.5 µM; also: % is scaled to controls: 0 for no effect and ±100 for the full control effect; nearly all actives have a fitted effect of over 55% in size
Summary of the method: (§2)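 Cytotoxicity screen measuring ATP content by luciferase luminescence. Each compound is applied at five concentrations for 48 h at 37 C with 5% CO2.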

CAOV3 = test: as above; conditions: Gynecologic cancer cell panel viability, ATPlite luminescence, 48 h; series mostly up to 57.5 µM
Summary of the method: as §2

CASKI = test: as above; conditions: Gynecologic cancer cell panel viability, ATPlite luminescence, 48 h; series mostly up to 57.5 µM
Summary of the method: as §2

Es-2 = test: as above; conditions: Gynecologic cancer cell panel viability, ATPlite luminescence, 48 h; series mostly up to 57.5 µM
Summary of the method: as §2

OV90 = test: as above; conditions: Gynecologic cancer cell panel viability, ATPlite luminescence, 48 h; series mostly up to 57.5 µM
Summary of the method: as §2

PA-1 = test: as above; conditions: Gynecologic cancer cell panel viability, ATPlite luminescence, 48 h; series mostly up to 57.5 µM
Summary of the method: as §2

Tov-21-G = test: as above; conditions: Gynecologic cancer cell panel viability, ATPlite luminescence, 48 h; series mostly up to 57.5 µM
Summary of the method: as §2

Tov112D = test: as above; conditions: Gynecologic cancer cell panel viability, ATPlite luminescence, 48 h; series mostly up to 57.5 µM
Summary of the method: as §2

Hek293T = test: as above; conditions: Gynecologic cancer cell panel viability, ATPlite luminescence, 48 h, control line for the selectivity index; series mostly up to 57.5 µM
Summary of the method: as §2

JEG-3 = test: as above; conditions: Gynecologic cancer cell panel viability, ATPlite luminescence, 48 h; series mostly up to 57.5 µM
Summary of the method: as §2

[8] = target: Phospholipid hydroperoxide glutathione peroxidase GPX4 (Homo sapiens) (UniProt P36969); test: Primary qHTS Assay for Inhibitors of Recombinant Selenoprotein Glutathione Peroxidase 4 (GPX4) (AID 1845192); also: % is scaled to controls: 0 for no effect and ±100 for the full control effect; nearly all actives have a fitted effect of over 65% in size
Summary of the method: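 qHTS, GR-coupled: GPX4 200 nM + cpd 30 min RT → GSH 1 mM, NADPH 0.5 mM, GR 100 nM → CHP 0.5 mM start; fluor 340/450 at t0 and t15 min; no-enzyme wells as control.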

Chain of Calcium and integrin-binding protein 1 (Homo sapiens) (Q99828 whole entry, looked up): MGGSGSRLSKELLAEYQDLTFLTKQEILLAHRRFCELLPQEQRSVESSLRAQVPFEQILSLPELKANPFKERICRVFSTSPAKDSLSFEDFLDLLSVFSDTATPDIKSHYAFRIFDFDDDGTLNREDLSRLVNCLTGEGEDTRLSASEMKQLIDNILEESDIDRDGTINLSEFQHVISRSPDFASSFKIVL
Chain of Phospholipid hydroperoxide glutathione peroxidase GPX4 (Homo sapiens) (P36969 whole entry, looked up): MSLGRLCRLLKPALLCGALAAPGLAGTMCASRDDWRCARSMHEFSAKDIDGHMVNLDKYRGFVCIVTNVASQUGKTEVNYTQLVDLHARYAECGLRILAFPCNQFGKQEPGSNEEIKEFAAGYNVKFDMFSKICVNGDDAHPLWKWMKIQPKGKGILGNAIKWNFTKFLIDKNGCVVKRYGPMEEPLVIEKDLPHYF
Chain of Glutathione peroxidase 1 (Homo sapiens) (P07203 whole entry, looked up): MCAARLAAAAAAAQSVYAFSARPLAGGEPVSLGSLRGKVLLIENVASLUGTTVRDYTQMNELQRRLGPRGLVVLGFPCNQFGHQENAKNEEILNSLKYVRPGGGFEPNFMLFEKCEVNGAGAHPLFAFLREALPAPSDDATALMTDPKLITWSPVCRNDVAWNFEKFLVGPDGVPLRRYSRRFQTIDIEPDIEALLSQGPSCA

CCOP(=O)(OCC)Oc1ccc2c(C)cc(=O)oc2c1
inactive: Potency [1] | Potency [2] | Potency [3] | outcome [4] | Potency [5] | Potency [6] | Potency [7] | max response (CRL-7250) -4.98% | max response (KB-3-1) -1.13% | Potency (C33A) | Potency (CAOV3) | Potency (CASKI) | Potency (Es-2) | Potency (OV90) | Potency (PA-1) | Potency (Tov-21-G) | Potency (Tov112D)

COC1(C[S@@](=O)c2ccccc2)CCN(CCc2c[nH]c3ccc(F)cc23)CC1
inactive: Potency [1] | Potency [2] | Potency [3] | outcome [4] | Potency [5] | Potency [6] | Potency [7] | max response (CRL-7250) 3.05% | max response (KB-3-1) 6.86% | Potency (C33A) | Potency (CAOV3) | Potency (CASKI) | Potency (Es-2) | Potency (Hek293T) | Potency (JEG-3) | Potency (OV90) | Potency (PA-1) | Potency (Tov-21-G) | Potency (Tov112D)

O=S(=O)(c1ccccc1F)N1CCOc2c(N3CCNCC3)cccc21
inactive: Potency [1] | Potency [2] | Potency [3] | Potency [8] | outcome [4] | Potency [5] | Potency [6] | Potency [7] | max response (CRL-7250) 2.13% | outcome (KB-3-1) | Potency (C33A) | Potency (CASKI) | Potency (Es-2) | Potency (Hek293T) | Potency (JEG-3) | Potency (OV90) | Potency (PA-1) | Potency (Tov-21-G) | Potency (Tov112D)

C/C=C(\C)C(=O)OC1C2C3(C)CCC(OC4CC(OC)C(OC5OC(C)C(O)C(OC)C5O)C(C)O4)CC3CCC23OC32CCC(C(C)=O)C2(C)C1OC(=O)/C(C)=C/C (configuration not stated)
inactive: Potency [1] | Potency [2] | Potency [3] | Potency [8] | activity change, negative = inhibition [4] 0.886% [at 11.6 µM] | activity change, negative = thiol reactive [5] 84.6% [at 11.5 µM] | activity, negative = inhibition [6] 2.09% [at 11.6 µM] | redox activity (% of DA3003) [7] 18.3% [at 11.5 µM] | max response (CRL-7250) -2.9% | max response (KB-3-1) -21.8% | activity change, negative = cytotoxicity (C33A) 10.6% [at 11.6 µM] | activity change, negative = cytotoxicity (CAOV3) 0.328% [at 11.6 µM] | activity change, negative = cytotoxicity (CASKI) -3.16% [at 11.6 µM] | activity change, negative = cytotoxicity (Es-2) -0.14% [at 11.6 µM] | activity change, negative = cytotoxicity (Hek293T) 2.72% [at 11.6 µM] | activity change, negative = cytotoxicity (JEG-3) 7.67% [at 11.6 µM] | activity change, negative = cytotoxicity (OV90) 2.67% [at 11.6 µM] | activity change, negative = cytotoxicity (PA-1) 2.59% [at 11.6 µM] | activity change, negative = cytotoxicity (Tov-21-G) -0.804% [at 11.6 µM] | activity change, negative = cytotoxicity (Tov112D) -1.3% [at 11.6 µM]

C[C@H]1CC[C@@H]2[C@@H](C)[C@H]3[C@H](C[C@H]4[C@@H]5CC=C6CC(O[C@@H]7O[C@H](CO)[C@@H](O)[C@H](O[C@@H]8O[C@H](CO)[C@@H](O)[C@H](O)[C@H]8O)[C@@H]7O[C@@H]7O[C@@H](C)[C@H](O)[C@@H](O)[C@H]7O)CC[C@]6(C)[C@H]5CC[C@]34C)N2C1 (some centres not stated)
inactive: Potency [1] | Potency [2] | Potency [3] | Potency [8] | outcome [4] inactive [at 11.6 µM] | activity change, negative = thiol reactive [5] 134% [at 11.5 µM] | activity, negative = inhibition [6] -0.992% [at 11.6 µM] | max response (CRL-7250) -16.5% | max response (KB-3-1) 2.33% | activity change, negative = cytotoxicity (C33A) -12.6% [at 11.6 µM] | activity change, negative = cytotoxicity (CAOV3) 17.5% [at 11.6 µM] | activity change, negative = cytotoxicity (CASKI) 0.984% [at 11.6 µM] | activity change, negative = cytotoxicity (Es-2) -2.66% [at 11.6 µM] | activity change, negative = cytotoxicity (Hek293T) 11.3% [at 11.6 µM] | activity change, negative = cytotoxicity (JEG-3) -0.31% [at 11.6 µM] | activity change, negative = cytotoxicity (OV90) -5.29% [at 11.6 µM] | activity change, negative = cytotoxicity (PA-1) 7.63% [at 11.6 µM] | activity change, negative = cytotoxicity (Tov-21-G) -1.56% [at 11.6 µM] | activity change, negative = cytotoxicity (Tov112D) 5.33% [at 11.6 µM]

CC(O)(c1ccccc1)C(Cc1ccc(Cl)cc1)n1cncn1 (configuration not stated)
inactive: Potency [1] | Potency [2] | Potency [3] | Potency [8] | outcome [4] | Potency [5] | Potency [6] | Potency [7] | max response (CRL-7250) 0.336% | max response (KB-3-1) -4.41% | Potency (C33A) | Potency (CAOV3) | Potency (CASKI) | Potency (Es-2) | Potency (Hek293T) | Potency (JEG-3) | Potency (OV90) | Potency (PA-1) | Potency (Tov-21-G) | Potency (Tov112D)

C/C=C1/CN2CC[C@]34C(=Nc5ccccc53)[C@@H]2C[C@@H]1[C@H]4C(=O)OC
inactive: Potency [1] | Potency [2] | Potency [3] | Potency [8] | outcome [4] | Potency [6] | Potency [7] | max response (CRL-7250) 2.71% | max response (KB-3-1) -1.68% | Potency (C33A) | Potency (CAOV3) | Potency (CASKI) | Potency (Es-2) | Potency (Hek293T) | Potency (JEG-3) | Potency (OV90) | Potency (PA-1) | Potency (Tov-21-G) | Potency (Tov112D)

C=C[C@H]1CN2CCC1C[C@H]2[C@H](O)c1ccnc2ccccc12 (some centres not stated)
inactive: Potency [1] | Potency [2] | outcome [4] | Potency [5] | Potency [6] | Potency [7] | max response (CRL-7250) -4.97% | max response (KB-3-1) 2.39% | Potency (C33A) | Potency (CAOV3) | Potency (CASKI) | Potency (Es-2) | Potency (Hek293T) | Potency (JEG-3) | Potency (OV90) | Potency (PA-1) | Potency (Tov-21-G) | Potency (Tov112D)

CN1C(=O)[C@]23CC4C(C)(C)[C@@]5(C[C@@]41CN2CC[C@@]3(C)O)C(=O)Nc1c5ccc2c1OC=CC(C)(C)O2 (some centres not stated)
inactive: Potency [2] | Potency [3] | Potency [8] | outcome [4] | Potency [6] | Potency [7] | max response (CRL-7250) -5.32% | max response (KB-3-1) 1.88% | Potency (C33A) | Potency (CAOV3) | Potency (CASKI) | Potency (Es-2) | Potency (Hek293T) | Potency (JEG-3) | Potency (OV90) | Potency (PA-1) | Potency (Tov-21-G) | Potency (Tov112D)

C[C@@H]1CCC2[C@@H](C)C(=O)OC3O[C@@]4(C)CCC1[C@]32OO4 (some centres not stated)
inactive: Potency [1] | Potency [2] | Potency [8] | outcome [4] | Potency [5] | Potency [6] | Potency [7] | max response (CRL-7250) -1.83% | max response (KB-3-1) -7.11% | Potency (C33A) | Potency (CAOV3) | Potency (CASKI) | Potency (Es-2) | Potency (Hek293T) | Potency (JEG-3) | Potency (OV90) | Potency (PA-1) | Potency (Tov-21-G) | Potency (Tov112D)

O=C(N1CCCCC1Cc1ccccc1)n1cc(-c2ccc(-c3ccccc3)cc2)nn1 (configuration not stated)
inactive: Potency [1] | Potency [2] | Potency [3] | Potency [8] | Potency [5] | Potency [6] | Potency [7] | max response (CRL-7250) 2.49% | max response (KB-3-1) -19% | Potency (C33A) | Potency (CAOV3) | Potency (CASKI) | Potency (Es-2) | Potency (Hek293T) | Potency (JEG-3) | Potency (OV90) | Potency (PA-1) | Potency (Tov-21-G) | Potency (Tov112D)
